Source: publication PMC11006913

Columns and labels:
Assay in all cases: PBM; 200 nM protein, PBS
Conditions in all cases: dsDNA, one strand shown
HESX1 [1] = target: HESX1 (Homo sapiens, UniProt Q9UBX0 95-180, R165K)
HESX1 [2] = target: HESX1 (Homo sapiens, UniProt Q9UBX0 95-180)
HESX1 [3] = target: HESX1 (Homo sapiens, UniProt Q9UBX0 95-180, R109Q)
HESX1 [4] = target: HESX1 (Homo sapiens, UniProt Q9UBX0 95-180, P111T)
HESX1 [5] = target: HESX1 (Homo sapiens, UniProt Q9UBX0 95-180, F115L)
PROP1 [6] = target: PROP1 (Homo sapiens, UniProt O75360 56-141)
PROP1 (Homo sapiens, UniProt O75360 56-141), sequence (O75360 56-141): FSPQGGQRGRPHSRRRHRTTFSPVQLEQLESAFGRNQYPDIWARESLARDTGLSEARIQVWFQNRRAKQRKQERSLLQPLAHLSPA

PROP1 [7] = target: PROP1 (Homo sapiens, UniProt O75360 56-141, R99H)
PROP1 (Homo sapiens, UniProt O75360 56-141, R99H), sequence (O75360 56-141 R99H): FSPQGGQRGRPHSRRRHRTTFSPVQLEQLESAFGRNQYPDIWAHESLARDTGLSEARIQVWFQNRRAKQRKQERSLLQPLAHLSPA

PROP1 [8] = target: PROP1 (Homo sapiens, UniProt O75360 56-141, F88S)
PROP1 (Homo sapiens, UniProt O75360 56-141, F88S), sequence (O75360 56-141 F88S): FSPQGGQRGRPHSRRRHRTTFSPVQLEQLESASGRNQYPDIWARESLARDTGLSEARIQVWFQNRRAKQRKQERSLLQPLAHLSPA

VAX1 [9] = target: VAX1 (Homo sapiens, UniProt Q5SQQ9 86-172)
VAX1 (Homo sapiens, UniProt Q5SQQ9 86-172), sequence (Q5SQQ9 86-172): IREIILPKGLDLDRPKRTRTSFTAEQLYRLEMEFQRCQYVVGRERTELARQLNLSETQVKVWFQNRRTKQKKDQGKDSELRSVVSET

VAX1 [10] = target: VAX1 (Homo sapiens, UniProt Q5SQQ9 86-172, T142I)
VAX1 (Homo sapiens, UniProt Q5SQQ9 86-172, T142I), sequence (Q5SQQ9 86-172 T142I): as the sequence (Q5SQQ9 86-172) above, with T57I counted along it

VAX1 [11] = target: VAX1 (Homo sapiens, UniProt Q5SQQ9 86-172, K157R)
VAX1 (Homo sapiens, UniProt Q5SQQ9 86-172, K157R), sequence (Q5SQQ9 86-172 K157R): as the sequence (Q5SQQ9 86-172) above, with K72R counted along it

ALX1 [12] = target: ALX1 (Homo sapiens, UniProt Q15699 118-204, L144V)
ALX1 (Homo sapiens, UniProt Q15699 118-204, L144V), sequence (Q15699 118-204 L144V): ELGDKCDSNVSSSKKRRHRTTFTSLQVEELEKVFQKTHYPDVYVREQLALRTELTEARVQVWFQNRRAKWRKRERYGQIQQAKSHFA

ALX1 [13] = target: ALX1 (Homo sapiens, UniProt Q15699 118-204, L144R)
ALX1 (Homo sapiens, UniProt Q15699 118-204, L144R), sequence (Q15699 118-204 L144R): as the sequence (Q15699 118-204 L144V) above, with V27R counted along it

ALX1 [14] = target: ALX1 (Homo sapiens, UniProt Q15699 118-204)
ALX1 (Homo sapiens, UniProt Q15699 118-204), sequence (Q15699 118-204): as the sequence (Q15699 118-204 L144V) above, with V27L counted along it

NKX2-6 = target: T1, NKX2-6 (Homo sapiens, UniProt A6NCS4 118-204, R150C)
T1 sequence: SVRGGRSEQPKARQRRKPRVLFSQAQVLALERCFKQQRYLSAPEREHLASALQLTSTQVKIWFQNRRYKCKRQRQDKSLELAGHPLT

HESX1 (Homo sapiens, UniProt Q9UBX0 95-180, F115L), sequence (Q9UBX0 95-180 F115L): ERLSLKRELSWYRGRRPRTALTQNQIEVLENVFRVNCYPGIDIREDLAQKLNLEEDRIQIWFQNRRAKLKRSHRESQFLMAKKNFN
HESX1 (Homo sapiens, UniProt Q9UBX0 95-180), sequence (Q9UBX0 95-180): as the sequence (Q9UBX0 95-180 F115L) above, with L21F counted along it
HESX1 (Homo sapiens, UniProt Q9UBX0 95-180, R165K), sequence (Q9UBX0 95-180 R165K): as the sequence (Q9UBX0 95-180 F115L) above, with L21F, R71K counted along it
HESX1 (Homo sapiens, UniProt Q9UBX0 95-180, P111T), sequence (Q9UBX0 95-180 P111T): as the sequence (Q9UBX0 95-180 F115L) above, with P17T, L21F counted along it
HESX1 (Homo sapiens, UniProt Q9UBX0 95-180, R109Q), sequence (Q9UBX0 95-180 R109Q): as the sequence (Q9UBX0 95-180 F115L) above, with R15Q, L21F counted along it

**Q.** Which binding signal (HESX1 [1]) does the source give for AATACATA here?
**A.** 7.62 upbm affinity estimate (log intensity, higher = more binding, comparable within an allelic series)

**Q.** And the binding signal (HESX1 [2])?
**A.** 7.7 upbm affinity estimate (log intensity, higher = more binding, comparable within an allelic series)

**Q.** And the binding signal (HESX1 [3])?
**A.** 7.3 upbm affinity estimate (log intensity, higher = more binding, comparable within an allelic series)

**Q.** And the binding signal (HESX1 [4])?
**A.** 7.6 upbm affinity estimate (log intensity, higher = more binding, comparable within an allelic series)

**Q.** What about the binding signal (HESX1 [5]) of the same sequence?
**A.** 7.4 upbm affinity estimate (log intensity, higher = more binding, comparable within an allelic series)

**Q.** Which results are given for GCAGCGCA?
**A.** binding signal (HESX1 [1]): 6.45 upbm affinity estimate (log intensity, higher = more binding, comparable within an allelic series); binding signal (HESX1 [2]): 6.27 upbm affinity estimate (log intensity, higher = more binding, comparable within an allelic series); binding signal (PROP1 [6]): 6.75 upbm affinity estimate (log intensity, higher = more binding, comparable within an allelic series); binding signal (HESX1 [3]): 6.54 upbm affinity estimate (log intensity, higher = more binding, comparable within an allelic series); binding signal (PROP1 [7]): 6.76 upbm affinity estimate (log intensity, higher = more binding, comparable within an allelic series); binding signal (HESX1 [4]): 6.47 upbm affinity estimate (log intensity, higher = more binding, comparable within an allelic series); binding signal (PROP1 [8]): 6.81 upbm affinity estimate (log intensity, higher = more binding, comparable within an allelic series); binding signal (HESX1 [5]): 6.53 upbm affinity estimate (log intensity, higher = more binding, comparable within an allelic series)

**Q.** With ACAGCGCG as the sequence, how does the binding signal (HESX1 [1]) read?
**A.** 6.46 upbm affinity estimate (log intensity, higher = more binding, comparable within an allelic series)

**Q.** What about the binding signal (HESX1 [2]) of the same sequence?
**A.** 6.41 upbm affinity estimate (log intensity, higher = more binding, comparable within an allelic series)

**Q.** What about the binding signal (HESX1 [3]) of the same sequence?
**A.** 6.49 upbm affinity estimate (log intensity, higher = more binding, comparable within an allelic series)

**Q.** What about the binding signal (VAX1 [9]) of the same sequence?
**A.** 7.27 upbm affinity estimate (log intensity, higher = more binding, comparable within an allelic series)

**Q.** And the binding signal (HESX1 [4])?
**A.** 6.48 upbm affinity estimate (log intensity, higher = more binding, comparable within an allelic series)

**Q.** And the binding signal (HESX1 [5])?
**A.** 6.44 upbm affinity estimate (log intensity, higher = more binding, comparable within an allelic series)

**Q.** What about the binding signal (VAX1 [10]) of the same sequence?
**A.** 7.28 upbm affinity estimate (log intensity, higher = more binding, comparable within an allelic series)

**Q.** What about the binding signal (VAX1 [11]) of the same sequence?
**A.** 7.22 upbm affinity estimate (log intensity, higher = more binding, comparable within an allelic series)

**Q.** How did the binding signal (HESX1 [1]) turn out when CTCAATAC was run?
**A.** 7.27 upbm affinity estimate (log intensity, higher = more binding, comparable within an allelic series)

**Q.** What about the binding signal (HESX1 [2]) of the same sequence?
**A.** 7.48 upbm affinity estimate (log intensity, higher = more binding, comparable within an allelic series)

**Q.** What about the binding signal (HESX1 [3]) of the same sequence?
**A.** 7.22 upbm affinity estimate (log intensity, higher = more binding, comparable within an allelic series)

**Q.** And the binding signal (HESX1 [4])?
**A.** 7.29 upbm affinity estimate (log intensity, higher = more binding, comparable within an allelic series)

**Q.** With CTGGGCTC as the sequence, how does the binding signal (HESX1 [1]) read?
**A.** 6.43 upbm affinity estimate (log intensity, higher = more binding, comparable within an allelic series)

**Q.** What about the binding signal (HESX1 [2]) of the same sequence?
**A.** 6.41 upbm affinity estimate (log intensity, higher = more binding, comparable within an allelic series)

**Q.** And the binding signal (ALX1 [12])?
**A.** 6.37 upbm affinity estimate (log intensity, higher = more binding, comparable within an allelic series)

**Q.** What about the binding signal (ALX1 [13]) of the same sequence?
**A.** 6.38 upbm affinity estimate (log intensity, higher = more binding, comparable within an allelic series)

**Q.** And the binding signal (HESX1 [3])?
**A.** 6.43 upbm affinity estimate (log intensity, higher = more binding, comparable within an allelic series)

**Q.** And the binding signal (HESX1 [4])?
**A.** 6.51 upbm affinity estimate (log intensity, higher = more binding, comparable within an allelic series)

**Q.** What about the binding signal (HESX1 [5]) of the same sequence?
**A.** 6.39 upbm affinity estimate (log intensity, higher = more binding, comparable within an allelic series)

**Q.** And the binding signal (ALX1 [14])?
**A.** 6.38 upbm affinity estimate (log intensity, higher = more binding, comparable within an allelic series)

**Q.** Which binding signal (HESX1 [1]) does the source give for ACTCAATA here?
**A.** 7.78 upbm affinity estimate (log intensity, higher = more binding, comparable within an allelic series)

**Q.** And the binding signal (HESX1 [2])?
**A.** 7.87 upbm affinity estimate (log intensity, higher = more binding, comparable within an allelic series)

**Q.** And the binding signal (HESX1 [3])?
**A.** 7.28 upbm affinity estimate (log intensity, higher = more binding, comparable within an allelic series)

**Q.** What about the binding signal (HESX1 [4]) of the same sequence?
**A.** 7.59 upbm affinity estimate (log intensity, higher = more binding, comparable within an allelic series)

**Q.** And the binding signal (HESX1 [5])?
**A.** 7.33 upbm affinity estimate (log intensity, higher = more binding, comparable within an allelic series)

**Q.** Which results are given for AGCCGGTC?
**A.** binding signal (HESX1 [1]): 6.51 upbm affinity estimate (log intensity, higher = more binding, comparable within an allelic series); binding signal (HESX1 [2]): 6.44 upbm affinity estimate (log intensity, higher = more binding, comparable within an allelic series); binding signal (NKX2-6): 9.54 upbm affinity estimate (log intensity, higher = more binding, comparable within an allelic series); binding signal (HESX1 [3]): 6.51 upbm affinity estimate (log intensity, higher = more binding, comparable within an allelic series); binding signal (HESX1 [4]): 6.57 upbm affinity estimate (log intensity, higher = more binding, comparable within an allelic series); binding signal (HESX1 [5]): 6.52 upbm affinity estimate (log intensity, higher = more binding, comparable within an allelic series)

**Q.** How did the binding signal (HESX1 [1]) turn out when AGCGTTCG was run?
**A.** 6.54 upbm affinity estimate (log intensity, higher = more binding, comparable within an allelic series)

**Q.** What about the binding signal (HESX1 [2]) of the same sequence?
**A.** 6.5 upbm affinity estimate (log intensity, higher = more binding, comparable within an allelic series)

**Q.** What about the binding signal (HESX1 [3]) of the same sequence?
**A.** 6.53 upbm affinity estimate (log intensity, higher = more binding, comparable within an allelic series)

**Q.** And the binding signal (HESX1 [4])?
**A.** 6.53 upbm affinity estimate (log intensity, higher = more binding, comparable within an allelic series)

**Q.** And the binding signal (HESX1 [5])?
**A.** 6.63 upbm affinity estimate (log intensity, higher = more binding, comparable within an allelic series)

**Q.** What does the source list for CACGGCGC?
**A.** binding signal (HESX1 [1]): 6.6 upbm affinity estimate (log intensity, higher = more binding, comparable within an allelic series); binding signal (HESX1 [2]): 6.29 upbm affinity estimate (log intensity, higher = more binding, comparable within an allelic series); binding signal (HESX1 [3]): 6.5 upbm affinity estimate (log intensity, higher = more binding, comparable within an allelic series); binding signal (VAX1 [9]): 7.16 upbm affinity estimate (log intensity, higher = more binding, comparable within an allelic series); binding signal (HESX1 [4]): 6.54 upbm affinity estimate (log intensity, higher = more binding, comparable within an allelic series); binding signal (HESX1 [5]): 6.57 upbm affinity estimate (log intensity, higher = more binding, comparable within an allelic series); binding signal (VAX1 [10]): 7.21 upbm affinity estimate (log intensity, higher = more binding, comparable within an allelic series); binding signal (VAX1 [11]): 7.23 upbm affinity estimate (log intensity, higher = more binding, comparable within an allelic series)
